# Results reported in PubChem BioAssay (Tox21).
# Inconclusive results are not listed. Active and inactive are the calls of the source. The call rests on the fitted dose curve.
# Target: Acetylcholinesterase (Homo sapiens) (UniProt P22303)
# Test: Acetylcholinesterase (AChE) small molecule antagonists: colormetric cell-based qHTS assay (AID 1347395); further: nearly all actives have a fitted effect of over 30% in size
# Settings: SH-SY5Y cells AChE activity, colorimetric (Ellman); series mostly up to 115 µM; activity, negative = inhibition: at the top concentration
# Outline: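 Cells (SH-SY5Y, 2,000 per well) are seeded and left overnight at 37 C. Compound is added for 30 min, then DTNB and acetylthiocholine for a further 90 min at 37 C before absorbance-based thiocholine detection.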
# On the % scale 0 is the no-effect control and ±100 the full control effect; potency means the concentration at half of the fitted maximal effect.
# Sequence of Acetylcholinesterase (Homo sapiens) (P22303 whole entry, looked up): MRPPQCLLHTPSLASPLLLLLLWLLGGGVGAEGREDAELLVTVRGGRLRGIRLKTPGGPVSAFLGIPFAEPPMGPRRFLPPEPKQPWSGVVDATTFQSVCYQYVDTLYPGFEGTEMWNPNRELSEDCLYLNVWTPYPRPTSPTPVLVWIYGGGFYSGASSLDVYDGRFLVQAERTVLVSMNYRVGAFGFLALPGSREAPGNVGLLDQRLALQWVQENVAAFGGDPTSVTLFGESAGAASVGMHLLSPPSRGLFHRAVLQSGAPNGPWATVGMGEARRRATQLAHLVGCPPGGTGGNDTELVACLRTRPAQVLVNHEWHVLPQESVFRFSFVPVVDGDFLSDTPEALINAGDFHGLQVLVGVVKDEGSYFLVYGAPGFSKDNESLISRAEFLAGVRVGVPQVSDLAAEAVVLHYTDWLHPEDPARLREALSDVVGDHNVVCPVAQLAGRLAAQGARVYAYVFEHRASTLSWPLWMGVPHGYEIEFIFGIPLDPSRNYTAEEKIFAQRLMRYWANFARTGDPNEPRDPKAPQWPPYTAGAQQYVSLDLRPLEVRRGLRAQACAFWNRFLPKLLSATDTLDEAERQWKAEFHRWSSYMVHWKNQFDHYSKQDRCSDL
SMILES,"activity, negative = inhibition",Potency
CCCCCCCCCCCCCCC(=O)O,-15.2% (inactive),
CCCC(=O)OCOC(=O)C1=C(C)NC(C)=C(C(=O)OC)C1c1cccc(Cl)c1Cl (stereo not given),0.745% [at 52.9 µM] (inactive),
OCCN(CCO)c1ccccc1,1.26% (inactive),
CC(C)CCCCCOC(=O)CS,2.47% (inactive),
C=CC(=O)OCCCCCCOC(=O)C=C,,inactive
CCCCCCCC/C=C\CCCCCCCC(=O)OC,-3.28% (inactive),
O=Cc1ccc([N+](=O)[O-])cc1,-6.15% (inactive),
N[C@H]1CN(c2c(F)cc3c(=O)c(C(=O)O)cn(C4C[C@H]4F)c3c2Cl)CC12CC2 (stereo not given in full),1.11% [at 52.9 µM] (inactive),
O=S(c1cc(Cl)cc(Cl)c1O)c1cc(Cl)cc(Cl)c1O,-0.757% [at 52.9 µM] (inactive),
COc1ccc(CCC(C)=O)cc1,,inactive
CCC(CC)C(=O)O,0.558% (inactive),
OCc1cccc(Oc2ccccc2)c1,,inactive
CC(C)(C)c1cc(CCC(=O)OCC(COC(=O)CCc2cc(C(C)(C)C)c(O)c(C(C)(C)C)c2)(COC(=O)CCc2cc(C(C)(C)C)c(O)c(C(C)(C)C)c2)COC(=O)CCc2cc(C(C)(C)C)c(O)c(C(C)(C)C)c2)cc(C(C)(C)C)c1O,3.15% [at 52.9 µM] (inactive),
O=C(Cl)c1c(Cl)cccc1Cl,,64 µM (active)
C=C(C)C(=O)O,,inactive
COCCOCCOCCO,,inactive
CC(C)(C)C(=O)c1ccccc1,2.47% (inactive),
CCc1ccccc1,0.894% (inactive),
CCCOC(=O)CC,0.558% (inactive),
O=C(NCC1CN(c2ccc(N3CCOCC3=O)cc2)C(=O)O1)c1ccc(Cl)s1 (stereo not given),-1.14% [at 52.9 µM] (inactive),

SMILES,"activity, negative = inhibition",Potency
Nc1ccc(O)c([N+](=O)[O-])c1,-1.42% (inactive),
C[C@]12CCC(=O)C=C1C=C[C@@H]1[C@@H]2CC[C@@]2(C)[C@H]1CC[C@@]21CCC(=O)O1,-0.318% [at 52.9 µM] (inactive),
C/C(C=O)=C\c1ccccc1,1.81% (inactive),
CSc1ccc(/C=C2/C(C)=C(CC(=O)O)c3cc(F)ccc32)cc1,1.01% [at 52.9 µM] (inactive),
COCC(C)O (stereo not given),,inactive
COc1ccc2c(c1)c(CC(=O)O)c(C)n2C(=O)c1ccc(Cl)cc1,,inactive
Cc1cccc(C)c1NC(=O)CC12CCCN1CCC2,-2.38% [at 52.9 µM] (inactive),
O=C(O)O,-0.194% [at 10.5 µM] (inactive),
CC(C)Cc1nccs1,-4.81% (inactive),
CC(Oc1cc(Cl)ccc1Cl)C(=O)O (stereo not given),0.427% (inactive),
CN1C(=O)c2ccccc2C1=O,0.736% (inactive),
CC(C)CCCCCOC(=O)CCCCC(=O)OCCCCCC(C)C,-6.32% (inactive),
CC(C)C(=O)c1c(C(C)C)nn2ccccc12,-0.205% [at 52.9 µM] (inactive),
CN(C)Cc1cc(C(C)(C)C)c(O)c(C(C)(C)C)c1,-0.8% (inactive),
CC(C(=O)O)c1ccc(-c2ccccc2)c(F)c1 (stereo not given),-0.704% (inactive),
CCCOC(=O)c1cc(O)c(O)c(O)c1,,inactive
CCC(C)OC(=O)N1CCCCC1CCO (stereo not given),-4.37% (inactive),
O=c1[nH]c(=O)n([C@H]2C[C@H](O)[C@@H](CO)O2)cc1C(F)(F)F,-0.373% [at 52.9 µM] (inactive),
CC(=O)OCC=C(C)C,1.66% [at 52.9 µM] (inactive),
CCCCN(CCC(=O)OCC)C(C)=O,2.79% (inactive),
